Experiment [1] concerns the target Androgen receptor (Homo sapiens) (UniProt P10275). Kind of experiment: qHTS assay for small molecule agonists of androgen receptor signaling (AID 588515; active = well fitted curve in the direction sought with a large enough effect in the signal ratio, with a control signal flat; the % refers to the signal ratio). Particulars: AR-UAS-bla HEK293, beta-lactamase ratio, agonist 16 h; stronger effect = higher value. Summed up:
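Stimulation of an AR-responsive β-lactamase reporter in GripTite HEK293 cells was measured after 16 h compound exposure at 37 °C, via CCF4 fluorescence after 2 h RT. EC50 from Hill fits, normalized to R1881 at 30 nM.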
On the technique in general: qHTS replaces the single test concentration by a dilution series.

For experiment [2] the target is unchanged. Briefly: qHTS assay for small molecule antagonists of androgen receptor signaling (AID 588516; active = well fitted curve in the direction sought with a large enough effect in the signal ratio, with a control signal flat, not every such curve was filed as active; the % refers to the signal ratio). As to conditions: AR-UAS-bla HEK293, beta-lactamase ratio, antagonist mode, 16 h; series mostly up to 76.8 µM. The method in brief: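 Compounds tested in titration against 10 nM R1881 in AR-responsive bla reporter HEK 293 cells; CCF4 fluorescence (460/530 nm) after 16 h exposure gave IC50 and efficacy.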

Experiment [3] addresses Cytochrome P450 3A4 (Homo sapiens) (UniProt P08684). Briefly: qHTS Assay for Activators of Cytochrome P450 3A4 (AID 885). Also: nearly all actives have a fitted effect of over 65% in size. As to conditions: recombinant CYP3A4, Luciferin-PPXE luminescence, 60 min; series mostly up to 11.4 µM. The method in brief: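 CYP3A4 activity: Luciferin-PPXE O-dealkylation, 25uM substrate, 200mM KPO4, RT throughout. Read-out is luciferase luminescence; higher values reflect activation.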

Experiment [4] has as its target DNA dC->dU-editing enzyme APOBEC-3G (Homo sapiens) (UniProt Q9HC16). Briefly: qHTS for inhibitors of Vif-A3G interactions: Validation (AID 588379). As to conditions: Vif-A3G protein interaction assay; series mostly up to 46.1 µM. The method in brief:
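Yellow fluorescence (Ex 488, Em 500-530) of Vif-coexpressing HeLa A3G-eYFP cells, scanned by Acumen cytometer, reports blocked A3G degradation. Cells plated at 700/well overnight at 37 deg C before compound addition, then a further overnight compound incubation at 37 deg C.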

The target in experiment [5] is ATP-dependent 6-phosphofructokinase (Trypanosoma brucei brucei) (UniProt O15648). Kind of experiment: qHTS Assay to Find Inhibitors of T. brucei phosphofructokinase: hit validation (AID 492961).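 Also: luminescence reports ADP formed as PFK phosphorylates fructose-6-phosphate with ATP.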 Particulars: T. brucei PFK, ADP-Glo luminescence; series mostly up to 51.4 µM. The method in brief: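 Percent activity derived from corrected luminescence, normalized between 0x and 1x enzyme controls, then fitted to concentration-response curves. Conditions: 1.25 nM PFK, 0.1 mM ATP, 0.5 mM F6P, 45 min RT.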
Sequence of ATP-dependent 6-phosphofructokinase (Trypanosoma brucei brucei) (O15648 whole entry, looked up): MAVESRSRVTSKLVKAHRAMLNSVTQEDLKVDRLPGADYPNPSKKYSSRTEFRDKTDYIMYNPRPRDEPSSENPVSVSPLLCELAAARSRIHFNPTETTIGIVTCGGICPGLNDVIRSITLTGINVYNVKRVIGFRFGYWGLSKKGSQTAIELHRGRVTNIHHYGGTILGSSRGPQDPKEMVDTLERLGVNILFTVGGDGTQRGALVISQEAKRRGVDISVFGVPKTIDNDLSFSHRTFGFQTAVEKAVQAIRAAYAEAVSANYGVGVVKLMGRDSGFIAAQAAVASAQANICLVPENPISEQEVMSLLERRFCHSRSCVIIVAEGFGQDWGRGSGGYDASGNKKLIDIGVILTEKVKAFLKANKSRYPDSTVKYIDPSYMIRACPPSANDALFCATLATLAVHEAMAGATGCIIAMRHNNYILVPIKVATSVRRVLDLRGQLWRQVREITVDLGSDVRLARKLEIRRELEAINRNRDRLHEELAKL

The test system of another experiment is CP185. Kind of experiment: qHTS profiling for inhibitors of Plasmodium falciparum proliferation (AID 504749). Also: nearly all actives have a fitted effect of over 60% in size. As to conditions: P. falciparum in erythrocytes, SYBR Green DNA, 72 h; series mostly up to 28.7 µM. The method in brief: (§1)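 Quantitative HTS: compounds pinned into medium, infected erythrocytes added (0.3% parasitemia, 2.5% hematocrit), 72 h culture at 37 C under 5% CO2. Saponin/Triton lysis with SYBR Green I, overnight RT, then fluorescence read.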

A further experiment deals with CP191. The experiment is described as above. Particulars: P. falciparum in erythrocytes, SYBR Green DNA, 72 h; series mostly up to 28.7 µM. Summed up: as §1
For a further experiment, the system named is CP192. The experiment is described as above. Particulars: P. falciparum in erythrocytes, SYBR Green DNA, 72 h; series mostly up to 28.7 µM. The method in brief:
as §1

The test system of a further experiment is CP194. Described as above. As to conditions: P. falciparum in erythrocytes, SYBR Green DNA, 72 h; series mostly up to 28.7 µM. Summed up: as §1
In a further experiment the test system is CP201. The experiment is described as above. Particulars: P. falciparum in erythrocytes, SYBR Green DNA, 72 h; series mostly up to 28.7 µM. The method in brief: as §1
In a further experiment the test system is CP203. Described as above. As to conditions: P. falciparum in erythrocytes, SYBR Green DNA, 72 h; series mostly up to 28.7 µM. The method in brief: as §1
The next experiment concerns CP238. The description is as above. As to conditions: P. falciparum in erythrocytes, SYBR Green DNA, 72 h; series mostly up to 28.7 µM. The method in brief: as §1
The test system of the next experiment is CP305. The description is as above. As to conditions: P. falciparum in erythrocytes, SYBR Green DNA, 72 h; series mostly up to 28.7 µM. The method in brief: as §1
A further experiment concerns DIV30. The description is as above. Particulars: P. falciparum in erythrocytes, SYBR Green DNA, 72 h; series mostly up to 28.7 µM. Summed up:
as §1

For a further experiment, the system named is P94_40. The description is as above. Particulars: P. falciparum in erythrocytes, SYBR Green DNA, 72 h; series mostly up to 28.7 µM. Summed up: as §1
A further experiment concerns PC49. The experiment is described as above. Particulars: P. falciparum in erythrocytes, SYBR Green DNA, 72 h; series mostly up to 28.7 µM. The method in brief:
as §1

The test system of another experiment is TAB113. The description is as above. Particulars: P. falciparum in erythrocytes, SYBR Green DNA, 72 h; series mostly up to 28.7 µM. Summed up:
as §1

Experiment [6] concerns the target DNA repair nuclease/redox regulator APEX1 (Homo sapiens) (UniProt P27695). Kind of experiment: Confirmation qHTS Assay for Inhibitors of the Human Apurinic/apyrimidinic Endonuclease 1 (APE1) (AID 2572). Also: nearly all actives have a fitted effect of over 30% in size. Also: potency is read from the fitted curve at half-maximal effect. As to conditions: purified APE1, fluorogenic abasic-site DNA cleavage; series mostly up to 57.1 µM. Summed up:
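Confirmation qHTS in dose-response format: APE1 exposed to compound 15 min at RT, then reaction started with 50 nM final TAMRA/BHQ-2 abasic substrate. Three fluorescence reads 60 s apart; endpoint minus initial read gives progress.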

Experiment [7] is described as follows: Counterscreen for APE1 Inhibitors: Fluorescent Dye Displacement Assay (AID 2564).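 Also: loss of thiazole orange fluorescence as the dye is displaced from duplex DNA.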 Particulars: DNA fluorescent dye displacement counterscreen, fluorescence; series mostly up to 28.5 µM. The method in brief: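 Signal: ThO fluorescence (ex 480 nm/em 540 nm) on binding 50 nM dsDNA; displacement by test compound reduces it. Conditions: 250 nM dye, 50 mM Tris-HCl pH7.5, 2 mM MgCl2, 50mM NaCl, 0.01% Tween-20.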
In general terms: The purpose of a counterscreen is to sort out artefacts and off-target activity.

For experiment [8], the target named is DNA repair nuclease/redox regulator APEX1 (Homo sapiens) (UniProt P27695). Kind of experiment: qHTS FP-Based Assay for Inhibitors of the Human Apurinic/apyrimidinic Endonuclease 1 (APE1) (AID 2573). Also: potency is read from the fitted curve at half-maximal effect. As to conditions: APE1 binding to TAMRA-labelled double-stranded DNA, fluorescence polarization displacement; series mostly up to 28.5 µM.
Sequence of DNA repair nuclease/redox regulator APEX1 (Homo sapiens) (P27695 whole entry, looked up): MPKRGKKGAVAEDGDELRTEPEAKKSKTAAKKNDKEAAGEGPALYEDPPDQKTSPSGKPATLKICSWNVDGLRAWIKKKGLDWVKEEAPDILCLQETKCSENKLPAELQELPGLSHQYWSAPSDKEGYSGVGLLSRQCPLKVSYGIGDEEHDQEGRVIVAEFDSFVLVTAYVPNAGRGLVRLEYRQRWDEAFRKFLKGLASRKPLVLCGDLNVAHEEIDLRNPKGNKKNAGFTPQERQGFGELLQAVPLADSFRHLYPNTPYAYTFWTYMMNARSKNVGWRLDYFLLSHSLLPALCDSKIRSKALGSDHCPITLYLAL

Values joined by “and” are separate entries in the source; they are usually repeats but may differ in a detail not shown here. Equal values may be shown once. Unmarked numbers belong to inactive results. Results filed as inconclusive are left out. This is one part of the list. A call without a number means that no potency is given here. Active and inactive are the calls of the source. Unless noted, calls follow the shape of the dose curve; as a rule, active = well fitted curve in the direction sought with a large enough effect; inconclusive = small, poorly fitted or top-dose-only effect, or another doubt; inactive = no such curve, though single readings can be large; an effect the other way counts as inactive or inconclusive.

Sequence of DNA dC->dU-editing enzyme APOBEC-3G (Homo sapiens) (Q9HC16 whole entry, looked up): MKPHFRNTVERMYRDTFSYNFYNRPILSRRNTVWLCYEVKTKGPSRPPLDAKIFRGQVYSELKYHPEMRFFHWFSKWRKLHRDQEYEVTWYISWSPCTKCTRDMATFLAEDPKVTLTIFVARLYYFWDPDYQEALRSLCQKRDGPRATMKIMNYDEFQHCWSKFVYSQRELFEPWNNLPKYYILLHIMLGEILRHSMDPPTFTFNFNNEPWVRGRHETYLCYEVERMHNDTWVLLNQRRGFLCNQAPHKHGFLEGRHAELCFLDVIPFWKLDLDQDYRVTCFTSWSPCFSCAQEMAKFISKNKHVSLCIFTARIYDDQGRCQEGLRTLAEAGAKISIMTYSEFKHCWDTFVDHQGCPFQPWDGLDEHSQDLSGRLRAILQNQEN
Sequence of Androgen receptor (Homo sapiens) (P10275 whole entry, looked up): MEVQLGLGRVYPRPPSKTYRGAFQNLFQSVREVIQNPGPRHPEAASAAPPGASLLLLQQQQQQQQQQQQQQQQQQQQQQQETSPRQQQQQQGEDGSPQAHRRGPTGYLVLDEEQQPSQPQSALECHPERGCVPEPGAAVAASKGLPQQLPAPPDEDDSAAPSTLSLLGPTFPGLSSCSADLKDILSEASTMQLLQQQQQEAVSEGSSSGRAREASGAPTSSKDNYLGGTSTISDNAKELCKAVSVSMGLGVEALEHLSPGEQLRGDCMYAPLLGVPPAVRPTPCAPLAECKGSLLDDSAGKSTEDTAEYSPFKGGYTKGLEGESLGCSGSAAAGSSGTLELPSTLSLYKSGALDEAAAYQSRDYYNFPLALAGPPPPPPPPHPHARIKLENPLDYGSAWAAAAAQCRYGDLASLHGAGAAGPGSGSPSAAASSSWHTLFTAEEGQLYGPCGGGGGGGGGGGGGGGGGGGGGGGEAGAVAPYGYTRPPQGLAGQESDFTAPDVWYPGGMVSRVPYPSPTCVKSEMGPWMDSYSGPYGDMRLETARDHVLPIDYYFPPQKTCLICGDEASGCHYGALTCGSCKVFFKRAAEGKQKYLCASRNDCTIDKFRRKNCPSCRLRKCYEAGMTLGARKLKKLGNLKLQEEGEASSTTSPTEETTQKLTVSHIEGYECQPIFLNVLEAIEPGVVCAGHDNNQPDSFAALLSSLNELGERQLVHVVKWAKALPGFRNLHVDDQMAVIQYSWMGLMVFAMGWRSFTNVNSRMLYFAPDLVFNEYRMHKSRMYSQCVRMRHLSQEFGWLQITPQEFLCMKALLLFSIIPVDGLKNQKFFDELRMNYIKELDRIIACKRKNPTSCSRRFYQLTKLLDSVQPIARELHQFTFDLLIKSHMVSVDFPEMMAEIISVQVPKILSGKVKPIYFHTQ
Sequence of Cytochrome P450 3A4 (Homo sapiens) (P08684 whole entry, looked up): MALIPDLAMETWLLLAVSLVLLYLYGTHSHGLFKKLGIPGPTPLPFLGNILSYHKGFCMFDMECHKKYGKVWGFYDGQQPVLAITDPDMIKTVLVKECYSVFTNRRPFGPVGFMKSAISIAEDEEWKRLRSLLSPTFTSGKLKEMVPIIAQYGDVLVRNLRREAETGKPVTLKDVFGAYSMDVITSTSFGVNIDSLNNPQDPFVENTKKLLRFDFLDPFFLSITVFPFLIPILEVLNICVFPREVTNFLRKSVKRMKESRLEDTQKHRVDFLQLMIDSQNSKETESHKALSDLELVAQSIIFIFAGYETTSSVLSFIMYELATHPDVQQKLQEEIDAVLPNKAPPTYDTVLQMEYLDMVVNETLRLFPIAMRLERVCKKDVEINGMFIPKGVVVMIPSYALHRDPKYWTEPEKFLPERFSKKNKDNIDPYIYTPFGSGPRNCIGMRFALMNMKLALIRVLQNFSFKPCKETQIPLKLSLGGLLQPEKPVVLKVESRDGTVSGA

For `Nc1cc([N+](=O)[O-])ccc1O`, the activation in [1] is -20.1%. The outcome in [2] was inactive.
Take `COc1ccc(C(=O)Nc2ccccc2)cc1[N+](=O)[O-]`: the Potency result in [3] is “inactive”.
Take `C/C(Cl)=C/CCl`: in experiment [1], the activation was 10.2%. Besides, in [2], the result was inactive.
As for `COc1cc(-c2ccc(N=C=O)c(OC)c2)ccc1N=C=O`, the Potency result in experiment [3] was “inactive”.
In the case of `COc1ccc(C)cc1N`, the activation in experiment [1] is 1.38%.
`CCC(Cl)CC(Cl)C(Cl)C(Cl)C(Cl)C(C)Cl` (centres undefined): in [1], the activation is -4.22%.
Consider `Cc1ccc(N)cc1[N+](=O)[O-]`, for which the outcome in experiment [2] was inactive.
As for `CCCCC(CC)COCCCN` (centres undefined), in experiment [3], the Potency entry is “inactive”.
Take `Cc1ccc(C(=O)O)cc1[N+](=O)[O-]`: the activation in experiment [1] is 6.4%. Also, in experiment [2], the result was inactive.
As for `Nc1ccc(N=Nc2ccccc2)c(N)c1`, the Potency result in [3] is “inactive”.
For `CCCCCCCCC1CO1` (centres undefined), the activation in experiment [1] was 13.4%. Besides, the result in experiment [2] was inactive.
`C/C=C/C=C/C=O`: the result in experiment [2] was inactive.
Consider `O=C(O)/C=C/c1ccc(/C=C/C(=O)O)cc1`, for which the activation in experiment [1] was -7.2%.
As for `C=CC(C)(O)CCCC(C)CCCC(C)CCCC(C)C` (centres undefined), the Potency entry in experiment [3] is “inactive”. In addition, the molecule was called inactive in experiment [4].
As for `c1ccc(SCCSc2ccccc2)cc1`, the activation in [1] was 12.3%.
In the case of `Nc1ccc(-c2ccc(N)c(O)c2)cc1O`, in experiment [1], the activation was 4.81%.
In the case of `O=C(Cl)c1ccc([N+](=O)[O-])cc1`, the activation in experiment [1] was 25.7%. For the same molecule, the outcome in [2] was inactive.
Turning to `Cc1cc(=O)oc2cc(O)cc(O)c12`, the Potency entry in experiment [3] is “inactive”.
Consider `c1cc2c3c(c1)ccc1cccc(c13)C2`, for which the Potency entry in experiment [3] was “inactive”.
On the same count and under the same terms, the entry for `Nc1ccc2c(c1)C(=O)c1ccccc1C2=O` is “inactive”.
On to `CCc1ccc(C(c2ccc(CC)cc2)C(Cl)Cl)cc1`, for which the activation in [1] was -10.8%.
For `CCCCCCCC/C=C\CCCCCCCC(=O)N(CCO)CCO`, the Potency result in experiment [3] was “inactive”.
On to `CC(=O)OC(C(=O)c1ccccc1)c1ccccc1` (centres undefined), for which, in experiment [1], the activation is -5.55%.
For `CC1=C(/C=C/C(C)=C/C=C/C(C)=C/C=O)C(C)(C)CCC1`, the Potency result in experiment [3] is “inactive”.
On to `C=C1CC[C@H](O)C/C1=C/C=C1\CCC[C@]2(C)[C@@H]([C@H](C)CCCC(C)C)CC[C@@H]12`, for which the Potency result (in [3]; in the experiment with CP185; in the experiment with CP191; in the experiment on CP192; with CP194; in the experiment on CP201) was “inactive” in each case. Moreover, the Potency entry with CP203, in the experiment on CP238, in the experiment on CP305, with DIV30, in the experiment on P94_40 and with PC49 was “inactive” each time. Besides, the Potency result with TAB113 is “inactive”. The molecule was called inactive in experiment [5].
As for `c1ccc2c(c1)ccc1ccccc12`, the activation in experiment [1] was -2.75% and -0.0415%. The outcome in experiment [2] was inactive.
With `Nc1ccc(N)c(Cl)c1`, the Potency result in [3] was “inactive”.
Consider `Cc1c(C(=O)O)c(O)cc2c1C(=O)c1c(O)c([C@H]3O[C@H](CO)[C@@H](O)[C@H](O)[C@H]3O)c(O)c(O)c1C2=O`, for which the Potency result (in experiment [3]; in the experiment with CP185; in the experiment with CP191; with CP192; in the experiment with CP194; in the experiment with CP201) was “inactive” in each case. Besides, the Potency result in the experiment with CP203, with CP238, in the experiment on CP305, with DIV30, in the experiment on P94_40 and with PC49 was “inactive” in each case. Besides, the Potency result in the experiment on TAB113 is “inactive”. For the same molecule, the result in [5] and in [4] was inactive.
For the molecule `CCOCN(C(=O)Cn1c(C(C)O)nc2ccccc21)c1c(C)cccc1CC` (centres undefined), the Potency result in [6] was “inactive”.
As to `Cc1ccc(-c2nc(SCC(=O)Nc3ccccc3OC(F)F)c3c(C)c(C(=O)O)sc3n2)cc1`, in experiment [7], the result was inactive. For the same molecule, the Potency in experiment [6] is 7.94 µM (active); in experiment [8], 11.2 µM (active).
Take `C=CCn1c(=S)[nH]c2scc(-c3ccco3)c2c1=O`: the call in experiment [7] was inactive. The Potency result in [8] was “inactive”.
Take `S=C(NC1CCCCC1)NC1CCCCC1`: in experiment [3], the Potency result is “inactive”.
As to `CC/C=C/C/C=C/C/C=C/CCCCCCCC(=O)OCC`, the Potency entry in [3] was “inactive”.
In the case of `Oc1cc2c(cc1O)[C@H]1c3ccc(O)c(O)c3OC[C@@]1(O)C2`, the Potency entry in [3] was “inactive”. For the same molecule, in [4], the result was inactive.
As to `N/C(=N\OC(=O)Nc1ccccc1)c1ccno1`, in experiment [7], the molecule was called inactive. For the same molecule, the Potency result in experiment [6] and in experiment [8] was “inactive” each time.
Take `CN(C)c1ccc(C(=N)c2ccc(N(C)C)cc2)cc1`: the Potency entry in experiment [3] was “inactive”.
Turning to `O=[N+]([O-])c1cc(N(CCO)CCO)ccc1NCCO`, in experiment [1], the activation was 15% and 1.64%. For the same molecule, the outcome in [2] was inactive.
In the case of `COc1ccc(NC(=O)CSc2nc(NS(=O)(=O)c3ccc(C)cc3)cc(=O)[nH]2)cc1`, the Potency in experiment [6] was 39.8 µM (active).
For the molecule `Cc1ccc(Cc2cnc(N)s2)o1`, the molecule was called inactive in [7]. For the same molecule, the Potency result in [6] is “inactive”.
Consider `Cc1cc(C)c2nc(-c3ccco3)cc(C(=O)O)c2c1`, for which the molecule was classed as inactive in experiment [7]. Moreover, the Potency in experiment [6] was 12.6 µM (active). Besides, the Potency entry in experiment [8] is “inactive”.
Regarding `C=CC(=O)OCCCCCCOC(=O)C=C`, in experiment [3], the Potency entry is “inactive”. Besides, the activation in [1] is 1.98%.
`Cc1cc2nc(N)sc2cc1C`: in [3], the Potency result is “inactive”.
Regarding `O=c1nc2s/c(=C\c3ccco3)c(=O)n2nc1Cc1ccccc1`, the molecule was called inactive in [7]. Further, the Potency entry in experiment [8] was “inactive”.

The values are drawn from PubChem BioAssay (NCATS).
